{"source": "paper PMC11062922", "about": "(Nature Chemical Biology, 2023)", "system": "SYK", "details": "read-out: apparent Kd, n = 1", "note": "Read-outs that look alike come from different tables or passages of the source."}
{"substance": "Lestaurtinib", "values": [{"measurement": "potency estimated from few doses", "setting": "compound concentrations:100 nM and 1000 nM (sheet 'Lestaurtinib' of Supplementary Table 1),run:Lestaurtinib_02364_R1,Plate:MR002", "result": 481, "unit": "nM"}, {"measurement": "potency estimated from few doses", "setting": "compound concentrations:100 nM and 1000 nM (sheet 'Lestaurtinib' of Supplementary Table 1),run:Lestaurtinib_02364_R3,Plate:MR002", "result": 486, "unit": "nM"}, {"measurement": "potency estimated from few doses", "setting": "compound concentrations:100 nM and 1000 nM (sheet 'Lestaurtinib' of Supplementary Table 1),run:Lestaurtinib_02367_R1,Plate:MR003", "result": 140, "unit": "nM"}, {"measurement": "potency estimated from few doses", "setting": "compound concentrations:100 nM and 1000 nM (sheet 'Lestaurtinib' of Supplementary Table 1),run:Lestaurtinib_02381_R1,Plate:MR004", "result": 206, "unit": "nM"}, {"measurement": "potency estimated from few doses", "setting": "compound concentrations:100 nM and 1000 nM (sheet 'Lestaurtinib' of Supplementary Table 1),run:Lestaurtinib_02381_R2,Plate:MR004", "result": 170, "unit": "nM"}, {"measurement": "potency estimated from few doses", "setting": "compound concentrations:100 nM and 1000 nM (sheet 'Lestaurtinib' of Supplementary Table 1),run:Lestaurtinib_02381_R3,Plate:MR004", "result": 440, "unit": "nM"}, {"measurement": "potency estimated from few doses", "setting": "compound concentrations:100 nM and 1000 nM (sheet 'Lestaurtinib' of Supplementary Table 1),run:Lestaurtinib_02407_R1,Plate:MR005", "result": 189, "unit": "nM"}, {"measurement": "potency estimated from few doses", "setting": "compound concentrations:100 nM and 1000 nM (sheet 'Lestaurtinib' of Supplementary Table 1),run:Lestaurtinib_02407_R2,Plate:MR005", "result": 134, "unit": "nM"}, {"measurement": "potency estimated from few doses", "setting": "compound concentrations:100 nM and 1000 nM (sheet 'Lestaurtinib' of Supplementary Table 1),run:Lestaurtinib_02407_R3,Plate:MR005", "result": 157, "unit": "nM"}, {"measurement": "potency estimated from few doses", "setting": "compound concentrations:100 nM and 1000 nM (sheet 'Lestaurtinib' of Supplementary Table 1),run:Lestaurtinib_02422_R2,Plate:MR006", "result": 507, "unit": "nM"}, {"measurement": "potency estimated from few doses", "setting": "compound concentrations:100 nM and 1000 nM (sheet 'Lestaurtinib' of Supplementary Table 1),run:Lestaurtinib_02422_R3,Plate:MR006", "result": 218, "unit": "nM"}, {"measurement": "potency estimated from few doses", "setting": "compound concentrations:100 nM and 1000 nM (sheet 'Lestaurtinib' of Supplementary Table 1),run:Lestaurtinib_02437_R2,Plate:MR007", "result": 500, "unit": "nM"}, {"measurement": "potency estimated from few doses", "setting": "compound concentrations:100 nM and 1000 nM (sheet 'Lestaurtinib' of Supplementary Table 1),run:Lestaurtinib_02438_R2,Plate:MR008", "result": 161, "unit": "nM"}, {"measurement": "potency estimated from few doses", "setting": "compound concentrations:100 nM and 1000 nM (sheet 'Lestaurtinib' of Supplementary Table 1),run:Lestaurtinib_02443_R1,Plate:MR009", "result": 437, "unit": "nM"}, {"measurement": "potency estimated from few doses", "setting": "compound concentrations:100 nM and 1000 nM (sheet 'Lestaurtinib' of Supplementary Table 1),run:Lestaurtinib_02473_R1,Plate:MR010", "result": 478, "unit": "nM"}, {"measurement": "potency estimated from few doses", "setting": "compound concentrations:100 nM and 1000 nM (sheet 'Lestaurtinib' of Supplementary Table 1),run:Lestaurtinib_02473_R2,Plate:MR010", "result": 446, "unit": "nM"}, {"measurement": "potency estimated from few doses", "setting": "compound concentrations:100 nM and 1000 nM (sheet 'Lestaurtinib' of Supplementary Table 1),run:Lestaurtinib_02473_R3,Plate:MR010", "result": 416, "unit": "nM"}, {"measurement": "potency estimated from few doses", "setting": "compound concentrations:100 nM and 1000 nM (sheet 'Lestaurtinib' of Supplementary Table 1),run:Lestaurtinib_02482_R1,Plate:MR011", "result": 523, "unit": "nM"}, {"measurement": "potency estimated from few doses", "setting": "compound concentrations:100 nM and 1000 nM (sheet 'Lestaurtinib' of Supplementary Table 1),run:Lestaurtinib_02482_R2,Plate:MR011", "result": 462, "unit": "nM"}, {"measurement": "potency estimated from few doses", "setting": "compound concentrations:100 nM and 1000 nM (sheet 'Lestaurtinib' of Supplementary Table 1),run:Lestaurtinib_02482_R3,Plate:MR011", "result": 432, "unit": "nM"}, {"measurement": "potency estimated from few doses", "setting": "compound concentrations:100 nM and 1000 nM (sheet 'Lestaurtinib' of Supplementary Table 1),run:Lestaurtinib_02487_R1,Plate:MR012", "result": 598, "unit": "nM"}, {"measurement": "potency estimated from few doses", "setting": "compound concentrations:100 nM and 1000 nM (sheet 'Lestaurtinib' of Supplementary Table 1),run:Lestaurtinib_02487_R2,Plate:MR012", "result": 495, "unit": "nM"}, {"measurement": "potency estimated from few doses", "setting": "compound concentrations:100 nM and 1000 nM (sheet 'Lestaurtinib' of Supplementary Table 1),run:Lestaurtinib_02496_R1,Plate:MR013", "result": 515, "unit": "nM"}, {"measurement": "potency estimated from few doses", "setting": "compound concentrations:100 nM and 1000 nM (sheet 'Lestaurtinib' of Supplementary Table 1),run:Lestaurtinib_02496_R2,Plate:MR013", "result": 579, "unit": "nM"}, {"measurement": "potency estimated from few doses", "setting": "compound concentrations:100 nM and 1000 nM (sheet 'Lestaurtinib' of Supplementary Table 1),run:Lestaurtinib_02566_R1,Plate:MR014", "result": 297, "unit": "nM"}, {"measurement": "potency estimated from few doses", "setting": "compound concentrations:100 nM and 1000 nM (sheet 'Lestaurtinib' of Supplementary Table 1),run:Lestaurtinib_02566_R3,Plate:MR014", "result": 134, "unit": "nM"}, {"measurement": "potency estimated from few doses", "setting": "compound concentrations:100 nM and 1000 nM (sheet 'Lestaurtinib' of Supplementary Table 1),run:Lestaurtinib_02577_R1,Plate:MR016", "result": 260, "unit": "nM"}, {"measurement": "potency estimated from few doses", "setting": "compound concentrations:100 nM and 1000 nM (sheet 'Lestaurtinib' of Supplementary Table 1),run:Lestaurtinib_02577_R3,Plate:MR016", "result": 149, "unit": "nM"}, {"measurement": "potency estimated from few doses", "setting": "compound concentrations:100 nM and 1000 nM (sheet 'Lestaurtinib' of Supplementary Table 1),run:Lestaurtinib_02584_R1,Plate:MR017", "result": 473, "unit": "nM"}, {"measurement": "potency estimated from few doses", "setting": "compound concentrations:100 nM and 1000 nM (sheet 'Lestaurtinib' of Supplementary Table 1),run:Lestaurtinib_02584_R3,Plate:MR017", "result": 401, "unit": "nM"}, {"measurement": "potency estimated from few doses", "setting": "compound concentrations:100 nM and 1000 nM (sheet 'Lestaurtinib' of Supplementary Table 1),run:Lestaurtinib_02601_R1,Plate:MR018", "result": 420, "unit": "nM"}, {"measurement": "potency estimated from few doses", "setting": "compound concentrations:100 nM and 1000 nM (sheet 'Lestaurtinib' of Supplementary Table 1),run:Lestaurtinib_02601_R2,Plate:MR018", "result": 553, "unit": "nM"}, {"measurement": "potency estimated from few doses", "setting": "compound concentrations:100 nM and 1000 nM (sheet 'Lestaurtinib' of Supplementary Table 1),run:Lestaurtinib_02601_R3,Plate:MR018", "result": 462, "unit": "nM"}, {"measurement": "potency estimated from few doses", "setting": "compound concentrations:100 nM and 1000 nM (sheet 'Lestaurtinib' of Supplementary Table 1),run:Lestaurtinib_02606_R1,Plate:MR019", "result": 388, "unit": "nM"}, {"measurement": "potency estimated from few doses", "setting": "compound concentrations:100 nM and 1000 nM (sheet 'Lestaurtinib' of Supplementary Table 1),run:Lestaurtinib_02606_R2,Plate:MR019", "result": 511, "unit": "nM"}, {"measurement": "potency estimated from few doses", "setting": "compound concentrations:100 nM and 1000 nM (sheet 'Lestaurtinib' of Supplementary Table 1),run:Lestaurtinib_02606_R3,Plate:MR019", "result": 488, "unit": "nM"}, {"measurement": "potency estimated from few doses", "setting": "compound concentrations:100 nM and 1000 nM (sheet 'Lestaurtinib' of Supplementary Table 1),run:Lestaurtinib_02624_R1,Plate:MR020", "result": 402, "unit": "nM"}, {"measurement": "potency estimated from few doses", "setting": "compound concentrations:100 nM and 1000 nM (sheet 'Lestaurtinib' of Supplementary Table 1),run:Lestaurtinib_02624_R2,Plate:MR020", "result": 440, "unit": "nM"}, {"measurement": "potency estimated from few doses", "setting": "compound concentrations:100 nM and 1000 nM (sheet 'Lestaurtinib' of Supplementary Table 1),run:Lestaurtinib_02624_R3,Plate:MR020", "result": 215, "unit": "nM"}, {"measurement": "potency estimated from few doses", "setting": "compound concentrations:100 nM and 1000 nM (sheet 'Lestaurtinib' of Supplementary Table 1),run:Lestaurtinib_02741_R1,Plate:MR023", "result": 395, "unit": "nM"}, {"measurement": "potency estimated from few doses", "setting": "compound concentrations:100 nM and 1000 nM (sheet 'Lestaurtinib' of Supplementary Table 1),run:Lestaurtinib_02741_R2,Plate:MR023", "result": 396, "unit": "nM"}, {"measurement": "potency estimated from few doses", "setting": "compound concentrations:100 nM and 1000 nM (sheet 'Lestaurtinib' of Supplementary Table 1),run:Lestaurtinib_02741_R3,Plate:MR023", "result": 236, "unit": "nM"}]}
